# In paper PMC7862700, “An all-to-all approach to the identification of sequence-specific readers for epigenetic DNA modifications on cytosine”:
# Experiments:
# Test in all cases: DAPPL (digital affinity profiling via proximity ligation, sequencing); 10 mM Tris-HCl pH 7.5, 50 mM NaCl, 1 mM DTT, 4% glycerol, room temperature, 30 min; GST-TFs on glutathione beads, 16-mer random dsDNA library, 0.1% formaldehyde crosslink after washing; high values mean tight binding
# FLI1 = biological target: T1, FLI1 (Homo sapiens, UniProt Q01543 1-452); conditions: protein: recombinant; tags: N-terminal GST; dsDNA, one strand shown
# T1 sequence: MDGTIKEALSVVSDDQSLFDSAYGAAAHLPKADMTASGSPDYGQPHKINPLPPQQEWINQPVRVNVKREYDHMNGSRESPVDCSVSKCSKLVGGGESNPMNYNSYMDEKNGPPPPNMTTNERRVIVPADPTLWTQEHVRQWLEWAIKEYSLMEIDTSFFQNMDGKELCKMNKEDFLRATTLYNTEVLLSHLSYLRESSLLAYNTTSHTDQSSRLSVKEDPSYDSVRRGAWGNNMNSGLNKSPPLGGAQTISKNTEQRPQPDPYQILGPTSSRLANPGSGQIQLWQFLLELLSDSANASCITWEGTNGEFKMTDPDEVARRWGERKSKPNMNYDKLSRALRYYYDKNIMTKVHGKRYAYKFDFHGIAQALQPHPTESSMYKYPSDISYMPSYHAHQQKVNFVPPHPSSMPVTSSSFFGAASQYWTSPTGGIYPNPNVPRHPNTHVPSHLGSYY
# Procedure, shortened: (§1)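 Beads coated with glutathione captured GST-fused human transcription factors that had been expressed in yeast, and the factors were then given DNA barcodes and pooled with a tag-only sample. The pools were incubated with 200 nmole of a random double-stranded 16-mer DNA library in Tris/NaCl/DTT/glycerol buffer for 30 min at room temperature, washed, crosslinked with 0.1% formaldehyde and proximity-ligated with BsaI/T4 ligase at 37 °C for 1 h. PCR amplification and Illumina NextSeq500 sequencing came last. Binding signal is each hexamer's read frequency for a factor divided by its frequency for the tag-only sample.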
# ELK1 = biological target: T2, ELK1 (Homo sapiens, UniProt P19419 1-428); conditions: protein: recombinant; tags: N-terminal GST; dsDNA, one strand shown
# T2 sequence: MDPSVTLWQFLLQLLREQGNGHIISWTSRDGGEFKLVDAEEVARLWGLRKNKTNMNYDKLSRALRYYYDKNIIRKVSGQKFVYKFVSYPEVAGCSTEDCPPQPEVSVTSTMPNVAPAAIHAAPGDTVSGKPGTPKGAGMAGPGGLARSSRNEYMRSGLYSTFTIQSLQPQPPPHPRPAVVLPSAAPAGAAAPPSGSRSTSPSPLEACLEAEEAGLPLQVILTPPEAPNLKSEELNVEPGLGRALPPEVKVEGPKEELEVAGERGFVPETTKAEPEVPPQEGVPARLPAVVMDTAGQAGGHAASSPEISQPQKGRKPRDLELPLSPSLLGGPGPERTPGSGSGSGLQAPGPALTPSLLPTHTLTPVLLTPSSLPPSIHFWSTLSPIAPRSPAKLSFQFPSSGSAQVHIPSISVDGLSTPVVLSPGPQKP
# Procedure, shortened: as §1
# GABPA = biological target: T3, GABPA (Homo sapiens, UniProt Q06546 1-454); conditions: protein: recombinant; tags: N-terminal GST; dsDNA, one strand shown
# T3 sequence: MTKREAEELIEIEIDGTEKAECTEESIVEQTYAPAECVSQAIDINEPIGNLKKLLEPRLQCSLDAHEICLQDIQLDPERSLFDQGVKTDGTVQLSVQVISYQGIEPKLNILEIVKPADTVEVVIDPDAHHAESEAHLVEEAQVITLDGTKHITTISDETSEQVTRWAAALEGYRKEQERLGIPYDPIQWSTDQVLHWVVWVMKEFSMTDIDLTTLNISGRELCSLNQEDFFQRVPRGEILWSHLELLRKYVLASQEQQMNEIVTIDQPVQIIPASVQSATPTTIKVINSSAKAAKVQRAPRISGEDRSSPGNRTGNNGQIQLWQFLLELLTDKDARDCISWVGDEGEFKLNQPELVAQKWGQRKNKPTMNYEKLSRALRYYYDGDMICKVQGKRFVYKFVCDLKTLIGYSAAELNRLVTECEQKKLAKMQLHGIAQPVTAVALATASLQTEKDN
# Procedure, shortened: as §1
# ERG = biological target: T4, ERG (Homo sapiens, UniProt P11308 1-479); conditions: protein: recombinant; tags: N-terminal GST; dsDNA, one strand shown
# T4 sequence: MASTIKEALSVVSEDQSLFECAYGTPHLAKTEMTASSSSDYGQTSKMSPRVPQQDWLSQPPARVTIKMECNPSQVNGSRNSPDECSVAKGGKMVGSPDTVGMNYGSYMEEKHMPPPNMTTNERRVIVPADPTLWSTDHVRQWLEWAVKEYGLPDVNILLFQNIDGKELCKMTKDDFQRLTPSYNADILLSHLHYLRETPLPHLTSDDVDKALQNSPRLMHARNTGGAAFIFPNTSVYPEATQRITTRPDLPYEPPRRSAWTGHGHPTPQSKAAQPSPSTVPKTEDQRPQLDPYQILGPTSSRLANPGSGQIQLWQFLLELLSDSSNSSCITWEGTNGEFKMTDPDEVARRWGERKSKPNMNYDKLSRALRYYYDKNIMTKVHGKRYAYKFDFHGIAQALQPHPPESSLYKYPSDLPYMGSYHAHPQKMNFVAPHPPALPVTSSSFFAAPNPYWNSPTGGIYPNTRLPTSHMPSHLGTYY
# Procedure, shortened: as §1
# ELF1 = ELF1 (Homo sapiens, UniProt P32519 1-619); conditions: protein: recombinant; tags: N-terminal GST; dsDNA, one strand shown
# Sequence of ELF1 (P32519 whole entry): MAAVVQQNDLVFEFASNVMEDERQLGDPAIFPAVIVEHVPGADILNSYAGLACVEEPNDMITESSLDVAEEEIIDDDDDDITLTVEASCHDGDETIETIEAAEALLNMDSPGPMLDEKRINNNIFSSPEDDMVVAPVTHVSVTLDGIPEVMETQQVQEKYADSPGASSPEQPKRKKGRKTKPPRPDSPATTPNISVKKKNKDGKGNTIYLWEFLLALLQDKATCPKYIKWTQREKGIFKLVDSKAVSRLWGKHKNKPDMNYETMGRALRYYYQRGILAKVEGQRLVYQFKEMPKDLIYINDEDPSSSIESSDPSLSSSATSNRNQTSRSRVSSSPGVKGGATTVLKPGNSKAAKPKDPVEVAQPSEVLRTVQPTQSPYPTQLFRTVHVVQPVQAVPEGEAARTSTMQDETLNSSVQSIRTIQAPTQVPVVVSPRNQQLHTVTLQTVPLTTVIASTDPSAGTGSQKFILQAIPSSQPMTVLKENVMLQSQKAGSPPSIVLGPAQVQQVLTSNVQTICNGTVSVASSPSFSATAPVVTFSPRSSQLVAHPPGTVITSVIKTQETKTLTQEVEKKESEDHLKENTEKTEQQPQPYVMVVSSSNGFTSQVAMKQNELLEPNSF
# Procedure, shortened: as §1
# EHF = biological target: T5, EHF (Homo sapiens, UniProt Q9NZC4 1-300); conditions: protein: recombinant; tags: N-terminal GST; dsDNA, one strand shown
# T5 sequence: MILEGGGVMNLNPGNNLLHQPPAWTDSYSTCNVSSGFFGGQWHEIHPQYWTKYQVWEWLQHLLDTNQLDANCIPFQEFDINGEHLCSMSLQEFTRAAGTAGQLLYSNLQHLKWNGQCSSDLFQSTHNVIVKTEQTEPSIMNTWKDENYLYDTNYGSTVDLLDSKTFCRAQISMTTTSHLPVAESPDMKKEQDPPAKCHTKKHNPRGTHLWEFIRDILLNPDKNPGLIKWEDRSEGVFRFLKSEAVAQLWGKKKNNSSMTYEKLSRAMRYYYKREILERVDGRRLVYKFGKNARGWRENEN
# Procedure, shortened: as §1
# SPI1 = SPI1 (Homo sapiens, UniProt P17947 1-270); conditions: protein: recombinant; tags: N-terminal GST; dsDNA, one strand shown
# Procedure, shortened: as §1
# SPIB = SPIB (Homo sapiens, UniProt Q01892 1-262); conditions: protein: recombinant; tags: N-terminal GST; dsDNA, one strand shown
# Sequence of SPIB (Q01892 whole entry): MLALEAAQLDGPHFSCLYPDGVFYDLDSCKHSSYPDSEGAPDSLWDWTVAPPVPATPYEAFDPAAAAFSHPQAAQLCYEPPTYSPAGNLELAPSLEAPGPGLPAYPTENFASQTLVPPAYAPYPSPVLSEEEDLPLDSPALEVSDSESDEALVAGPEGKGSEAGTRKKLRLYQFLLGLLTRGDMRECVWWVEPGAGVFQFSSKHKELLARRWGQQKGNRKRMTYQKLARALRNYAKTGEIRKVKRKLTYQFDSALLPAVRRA
# Procedure, shortened: as §1
# ELK3 = biological target: T6, ELK3 (Homo sapiens, UniProt P41970 1-407); conditions: protein: recombinant; tags: N-terminal GST; dsDNA, one strand shown
# T6 sequence: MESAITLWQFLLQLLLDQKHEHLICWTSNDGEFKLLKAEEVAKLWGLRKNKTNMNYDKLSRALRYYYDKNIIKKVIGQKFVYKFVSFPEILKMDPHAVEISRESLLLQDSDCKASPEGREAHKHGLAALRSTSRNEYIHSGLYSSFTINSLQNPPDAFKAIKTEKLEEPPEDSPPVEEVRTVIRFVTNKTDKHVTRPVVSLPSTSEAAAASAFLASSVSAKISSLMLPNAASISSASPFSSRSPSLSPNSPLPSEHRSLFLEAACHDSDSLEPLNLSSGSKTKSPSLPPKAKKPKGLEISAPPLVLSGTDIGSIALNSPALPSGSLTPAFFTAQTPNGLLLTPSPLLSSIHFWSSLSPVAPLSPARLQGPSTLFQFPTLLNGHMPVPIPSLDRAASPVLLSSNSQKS
# Procedure, shortened: as §1
# FEV = biological target: T7, FEV (Homo sapiens, UniProt Q99581 1-238); conditions: protein: recombinant; tags: N-terminal GST; dsDNA, one strand shown
# T7 sequence: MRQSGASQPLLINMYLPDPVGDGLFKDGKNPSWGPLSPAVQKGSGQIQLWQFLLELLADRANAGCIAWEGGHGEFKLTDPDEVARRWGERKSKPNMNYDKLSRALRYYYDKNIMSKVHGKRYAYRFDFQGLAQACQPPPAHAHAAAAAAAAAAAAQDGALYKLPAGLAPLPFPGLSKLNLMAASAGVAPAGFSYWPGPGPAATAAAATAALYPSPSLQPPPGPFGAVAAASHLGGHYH
# Procedure, shortened: as §1
# ETV5 = ETV5 (Homo sapiens, UniProt P41161 1-510); conditions: protein: recombinant; tags: N-terminal GST; dsDNA, one strand shown
# Sequence of ETV5 (P41161 whole entry): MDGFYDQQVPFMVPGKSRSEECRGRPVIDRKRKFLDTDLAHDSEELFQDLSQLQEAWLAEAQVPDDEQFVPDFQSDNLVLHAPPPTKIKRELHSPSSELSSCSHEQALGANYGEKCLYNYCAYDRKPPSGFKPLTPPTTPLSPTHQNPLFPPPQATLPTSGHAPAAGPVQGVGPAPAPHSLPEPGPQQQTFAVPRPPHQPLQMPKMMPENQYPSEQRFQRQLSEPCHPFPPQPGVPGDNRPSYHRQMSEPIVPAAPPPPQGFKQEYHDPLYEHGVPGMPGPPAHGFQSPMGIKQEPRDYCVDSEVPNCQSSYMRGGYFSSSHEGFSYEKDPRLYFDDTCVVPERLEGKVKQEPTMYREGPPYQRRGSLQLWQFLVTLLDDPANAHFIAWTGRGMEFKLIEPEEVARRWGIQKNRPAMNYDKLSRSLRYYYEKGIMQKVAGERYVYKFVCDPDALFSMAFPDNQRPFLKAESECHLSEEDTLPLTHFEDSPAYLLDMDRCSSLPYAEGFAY
# Procedure, shortened: as §1
# HSF1 = HSF1 (Homo sapiens, UniProt Q00613 1-529); conditions: protein: recombinant; tags: N-terminal GST; chain copies: 3; dsDNA, one strand shown
# Sequence of HSF1 (Q00613 whole entry): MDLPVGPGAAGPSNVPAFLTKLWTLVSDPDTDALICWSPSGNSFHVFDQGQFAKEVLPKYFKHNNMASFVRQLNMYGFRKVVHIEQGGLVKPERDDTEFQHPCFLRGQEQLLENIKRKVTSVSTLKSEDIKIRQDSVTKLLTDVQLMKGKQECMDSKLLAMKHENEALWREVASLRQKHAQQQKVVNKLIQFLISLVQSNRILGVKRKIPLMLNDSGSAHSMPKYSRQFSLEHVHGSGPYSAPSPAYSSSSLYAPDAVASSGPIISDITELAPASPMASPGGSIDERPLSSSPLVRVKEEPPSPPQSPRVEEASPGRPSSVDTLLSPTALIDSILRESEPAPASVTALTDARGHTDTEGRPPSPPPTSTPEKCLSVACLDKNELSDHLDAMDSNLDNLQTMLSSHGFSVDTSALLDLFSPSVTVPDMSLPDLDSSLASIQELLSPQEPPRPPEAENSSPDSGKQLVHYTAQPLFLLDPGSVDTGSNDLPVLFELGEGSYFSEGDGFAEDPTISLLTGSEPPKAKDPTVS
# Procedure, shortened: as §1
# SPIC = biological target: T8, SPIC (Homo sapiens, UniProt Q8N5J4 1-248); conditions: protein: recombinant; tags: N-terminal GST; dsDNA, one strand shown
# T8 sequence: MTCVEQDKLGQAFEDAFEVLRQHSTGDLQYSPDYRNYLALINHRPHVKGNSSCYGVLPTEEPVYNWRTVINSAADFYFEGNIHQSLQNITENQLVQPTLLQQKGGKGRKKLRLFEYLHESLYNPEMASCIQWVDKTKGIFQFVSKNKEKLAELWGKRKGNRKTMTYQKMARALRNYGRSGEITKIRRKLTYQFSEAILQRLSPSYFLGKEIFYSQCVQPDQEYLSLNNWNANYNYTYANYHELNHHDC
# Procedure, shortened: as §1
# ELF4 = ELF4 (Homo sapiens, UniProt Q99607 1-663); conditions: protein: recombinant; tags: N-terminal GST; dsDNA, one strand shown
# Sequence of ELF4 (Q99607 whole entry): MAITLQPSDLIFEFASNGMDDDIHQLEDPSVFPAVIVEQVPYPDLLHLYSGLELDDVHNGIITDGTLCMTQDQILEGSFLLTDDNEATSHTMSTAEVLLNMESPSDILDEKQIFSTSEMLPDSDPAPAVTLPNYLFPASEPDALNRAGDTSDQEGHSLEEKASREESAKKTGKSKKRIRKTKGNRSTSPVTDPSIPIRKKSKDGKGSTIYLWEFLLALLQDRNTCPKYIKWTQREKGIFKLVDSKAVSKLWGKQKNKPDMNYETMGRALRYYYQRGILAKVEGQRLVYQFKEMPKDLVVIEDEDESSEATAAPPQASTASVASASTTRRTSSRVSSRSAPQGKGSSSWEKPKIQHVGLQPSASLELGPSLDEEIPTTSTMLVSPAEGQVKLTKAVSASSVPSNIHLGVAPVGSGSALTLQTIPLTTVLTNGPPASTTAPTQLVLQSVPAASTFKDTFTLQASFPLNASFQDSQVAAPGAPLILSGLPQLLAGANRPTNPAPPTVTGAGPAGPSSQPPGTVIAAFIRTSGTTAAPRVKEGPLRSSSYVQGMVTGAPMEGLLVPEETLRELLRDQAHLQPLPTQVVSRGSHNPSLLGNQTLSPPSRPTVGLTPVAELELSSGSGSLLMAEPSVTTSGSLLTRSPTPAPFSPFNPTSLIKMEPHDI
# Procedure, shortened: as §1
# ELK4 = biological target: T9, ELK4 (Homo sapiens, UniProt P28324-2 1-405); conditions: protein: recombinant; tags: N-terminal GST; dsDNA, one strand shown
# T9 sequence: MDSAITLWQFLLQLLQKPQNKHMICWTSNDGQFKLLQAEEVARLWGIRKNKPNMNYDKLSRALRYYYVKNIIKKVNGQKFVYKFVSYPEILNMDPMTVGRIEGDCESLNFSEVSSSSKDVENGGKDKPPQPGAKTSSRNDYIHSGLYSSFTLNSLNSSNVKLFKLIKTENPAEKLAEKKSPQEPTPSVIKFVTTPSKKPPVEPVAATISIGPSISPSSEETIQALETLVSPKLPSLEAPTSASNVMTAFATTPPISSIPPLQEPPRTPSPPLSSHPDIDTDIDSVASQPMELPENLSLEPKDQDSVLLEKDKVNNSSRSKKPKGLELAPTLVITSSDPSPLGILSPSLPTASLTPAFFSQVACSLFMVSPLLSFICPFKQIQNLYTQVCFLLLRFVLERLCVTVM
# Procedure, shortened: as §1
# ETV2 = biological target: T10, ETV2 (Homo sapiens, UniProt O00321 1-342); conditions: protein: recombinant; tags: N-terminal GST; dsDNA, one strand shown
# T10 sequence: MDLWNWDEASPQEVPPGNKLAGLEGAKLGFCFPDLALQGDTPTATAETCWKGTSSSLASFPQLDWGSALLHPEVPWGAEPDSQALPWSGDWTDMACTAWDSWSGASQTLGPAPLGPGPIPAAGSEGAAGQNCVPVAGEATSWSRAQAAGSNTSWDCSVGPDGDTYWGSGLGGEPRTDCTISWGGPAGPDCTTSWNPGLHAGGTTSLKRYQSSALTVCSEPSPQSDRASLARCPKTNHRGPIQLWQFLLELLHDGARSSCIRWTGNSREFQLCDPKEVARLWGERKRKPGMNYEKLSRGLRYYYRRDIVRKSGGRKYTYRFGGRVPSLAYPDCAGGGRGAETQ
# Procedure, shortened: as §1
# ELF3 = biological target: T11, ELF3 (Homo sapiens, UniProt P78545 1-371); conditions: protein: recombinant; tags: N-terminal GST; dsDNA, one strand shown
# T11 sequence: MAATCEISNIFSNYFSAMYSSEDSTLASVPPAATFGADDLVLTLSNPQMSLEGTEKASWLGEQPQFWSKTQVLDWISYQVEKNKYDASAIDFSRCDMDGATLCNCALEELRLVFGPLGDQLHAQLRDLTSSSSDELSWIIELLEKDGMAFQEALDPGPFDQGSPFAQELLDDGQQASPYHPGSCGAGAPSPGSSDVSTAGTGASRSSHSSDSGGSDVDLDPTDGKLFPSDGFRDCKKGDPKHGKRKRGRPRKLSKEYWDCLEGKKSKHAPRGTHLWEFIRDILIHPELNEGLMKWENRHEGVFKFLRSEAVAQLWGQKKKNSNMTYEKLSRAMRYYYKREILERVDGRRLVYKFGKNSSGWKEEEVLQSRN
# Procedure, shortened: as §1
# CRX = CRX (Homo sapiens, UniProt O43186 1-299); conditions: protein: recombinant; tags: N-terminal GST; dsDNA, one strand shown
# Sequence of CRX (O43186 whole entry): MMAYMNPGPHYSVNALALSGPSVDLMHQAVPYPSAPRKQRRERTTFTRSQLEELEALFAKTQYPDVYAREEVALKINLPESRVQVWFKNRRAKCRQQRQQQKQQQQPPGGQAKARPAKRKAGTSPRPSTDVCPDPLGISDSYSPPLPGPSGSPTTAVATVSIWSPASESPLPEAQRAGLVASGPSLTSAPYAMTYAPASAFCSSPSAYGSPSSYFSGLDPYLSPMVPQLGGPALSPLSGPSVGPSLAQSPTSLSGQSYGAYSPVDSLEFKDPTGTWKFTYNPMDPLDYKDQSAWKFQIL
# Procedure, shortened: as §1
# ETV1 = ETV1 (Homo sapiens, UniProt P50549 1-477); conditions: protein: recombinant; tags: N-terminal GST; dsDNA, one strand shown
# Sequence of ETV1 (P50549 whole entry): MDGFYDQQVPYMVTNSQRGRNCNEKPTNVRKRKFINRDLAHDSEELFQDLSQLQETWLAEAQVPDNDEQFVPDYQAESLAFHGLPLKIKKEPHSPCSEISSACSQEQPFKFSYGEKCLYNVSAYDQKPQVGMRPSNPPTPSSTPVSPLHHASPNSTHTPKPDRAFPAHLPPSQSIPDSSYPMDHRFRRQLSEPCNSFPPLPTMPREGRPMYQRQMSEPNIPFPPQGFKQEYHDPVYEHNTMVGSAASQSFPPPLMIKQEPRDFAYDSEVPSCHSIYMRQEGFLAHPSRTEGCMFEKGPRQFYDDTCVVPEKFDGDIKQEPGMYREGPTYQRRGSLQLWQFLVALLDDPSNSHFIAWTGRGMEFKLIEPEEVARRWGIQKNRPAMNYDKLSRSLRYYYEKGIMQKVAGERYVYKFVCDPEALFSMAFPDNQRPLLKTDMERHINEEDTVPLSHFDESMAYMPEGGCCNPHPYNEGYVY
# Procedure, shortened: as §1
sequence,measurement,setting,value
TGTAAT,binding signal,FLI1,"1.27 fold enrichment (6-mer frequency, TF over GST control)"
same,binding signal,ELK1,"1.2 fold enrichment (6-mer frequency, TF over GST control)"
same,binding signal,GABPA,"1.2 fold enrichment (6-mer frequency, TF over GST control)"
same,binding signal,ERG,"1.2 fold enrichment (6-mer frequency, TF over GST control)"
same,binding signal,ELF1,"1.18 fold enrichment (6-mer frequency, TF over GST control)"
same,binding signal,EHF,"1.15 fold enrichment (6-mer frequency, TF over GST control)"
same,binding signal,SPI1,"1.15 fold enrichment (6-mer frequency, TF over GST control)"
same,binding signal,SPIB,"1.25 fold enrichment (6-mer frequency, TF over GST control)"
same,binding signal,ELK3,"1.26 fold enrichment (6-mer frequency, TF over GST control)"
same,binding signal,FEV,"1.12 fold enrichment (6-mer frequency, TF over GST control)"
same,binding signal,ETV5,"1.17 fold enrichment (6-mer frequency, TF over GST control)"
same,binding signal,HSF1,"1.39 fold enrichment (6-mer frequency, TF over GST control)"
same,binding signal,SPIC,"1.27 fold enrichment (6-mer frequency, TF over GST control)"
same,binding signal,ELF4,"1.23 fold enrichment (6-mer frequency, TF over GST control)"
same,binding signal,ELK4,"1.21 fold enrichment (6-mer frequency, TF over GST control)"
same,binding signal,ETV2,"1.26 fold enrichment (6-mer frequency, TF over GST control)"
same,binding signal,ELF3,"1.26 fold enrichment (6-mer frequency, TF over GST control)"
same,binding signal,CRX,"1.79 fold enrichment (6-mer frequency, TF over GST control)"
same,binding signal,ETV1,"1.17 fold enrichment (6-mer frequency, TF over GST control)"
